Measurements taken from PubChem BioAssay (NCATS).
Results filed as inconclusive are left out. Active and inactive are the calls of the source. The call rests on the fitted dose curve; in most records, active means well fitted curve in the direction sought with a large enough effect; inconclusive means small, poorly fitted or top-dose-only effect, or another doubt; inactive means no such curve, though single readings can be large; an effect the other way counts as inactive or inconclusive. Non-standard residues stand in square brackets, D forms with d. Residues, ends and D or L forms follow the SMILES beside them. *: point of attachment. Nva = CCC[C@H](N)C(=O)O; Cbz = O=C(OCc1ccccc1)*

Key:
[1] = Quantitative High-Throughput drug screen in 47 multiple myeloma cell lines against the NCATS MIPE library collection: KHM11_PLB cell viability assay (AID 1918962); further: nearly all actives have a fitted effect of over 35% in size
Summary of the method: (§1)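 Myeloma cell lines, 500 cells per well, exposed to MIPE 4.0 library compounds for 48 h at 37C, 5% CO2. Viability from ATP by CellTiter-Glo luminescence; normalised to DMSO (100%) and media-only (0%) wells.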

[2] = Quantitative High-Throughput drug screen in 47 multiple myeloma cell lines against the NCATS MIPE library collection: JIM3_ECACC cell viability assay (AID 1918963; further: nearly all actives have a fitted effect of over 35% in size)
Summary of the method: as §1

[3] = Quantitative High-Throughput drug screen in 47 multiple myeloma cell lines against the NCATS MIPE library collection: JIM1_ECACC cell viability assay (AID 1918964)
Summary of the method: (§2)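 Inhibition of cell viability is measured here. Each line was plated at 500 cells per well, treated with MIPE 4.0 drugs, kept 48 hours at 37C, then assayed for ATP content by CellTiter-Glo luminescence.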

[4] = Quantitative High-Throughput drug screen in 47 multiple myeloma cell lines against the NCATS MIPE library collection: INA6_PLB cell viability assay (AID 1918965; further: nearly all actives have a fitted effect of over 55% in size)
Summary of the method: as §1

[5] = Quantitative High-Throughput drug screen in 47 multiple myeloma cell lines against the NCATS MIPE library collection: JJN3_DSMZ cell viability assay (AID 1918966; further: nearly all actives have a fitted effect of over 50% in size)
Summary of the method: as §2

[6] = Quantitative High-Throughput drug screen in 47 multiple myeloma cell lines against the NCATS MIPE library collection: H1112_PLB cell viability assay (AID 1918967; further: nearly all actives have a fitted effect of over 30% in size)
Summary of the method: as §2

[7] = Quantitative High-Throughput drug screen in 47 multiple myeloma cell lines against the NCATS MIPE library collection: Karpas25_ECACC cell viability assay (AID 1918968; further: nearly all actives have a fitted effect of over 35% in size)
Summary of the method: as §2

[8] = Quantitative High-Throughput drug screen in 47 multiple myeloma cell lines against the NCATS MIPE library collection: KMS12BM_JCRB cell viability assay (AID 1918971); further: nearly all actives have a fitted effect of over 35% in size
Summary of the method: (§3)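 We plated 500 myeloma cells per well, pinned in MIPE 4.0 compounds, and incubated for 48 hours at 37C. ATP was then quantified with CellTiter-Glo, with DMSO and media-only wells defining 100% and 0%.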

[9] = Quantitative High-Throughput drug screen in 47 multiple myeloma cell lines against the NCATS MIPE library collection: KMS20_JCRB cell viability assay (AID 1918973); further: nearly all actives have a fitted effect of over 45% in size
Summary of the method: as §2

[10] = Quantitative High-Throughput drug screen in 47 multiple myeloma cell lines against the NCATS MIPE library collection: NCIH929_DSMZ cell viability assay (AID 1918978); further: nearly all actives have a fitted effect of over 35% in size
Summary of the method: (§4)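 500 cells/well per myeloma line exposed to pinned MIPE 4.0 compounds for 48 h at 37 °C, 5% CO2. Viability read as ATP by CellTiter-Glo luminescence, normalised to DMSO-only (100%) and media-only (0%) wells.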

[11] = Quantitative High-Throughput drug screen in 47 multiple myeloma cell lines against the NCATS MIPE library collection: OCIMY1_PLB cell viability assay (AID 1918979); further: nearly all actives have a fitted effect of over 35% in size
Summary of the method: as §4

[12] = Quantitative High-Throughput drug screen in 47 multiple myeloma cell lines against the NCATS MIPE library collection: MM1S_ATCC cell viability assay (AID 1918980); further: nearly all actives have a fitted effect of over 45% in size
Summary of the method: as §4

[13] = Quantitative High-Throughput drug screen in 47 multiple myeloma cell lines against the NCATS MIPE library collection: KMS27_JCRB cell viability assay (AID 1918970); details: KMS27 myeloma cells, CellTiter-Glo ATP viability, 48 h; viability (% of DMSO): at 45.8 µM (top of the series); further: nearly all actives have a fitted effect of over 30% in size
Summary of the method: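 Each line is seeded at 500 cells per well and treated with library compounds for 48 hours under 37 °C, 5% CO2. CellTiter-Glo is then added for 5 min at room temperature before median relative luminescence is recorded.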

[14] = Quantitative High-Throughput drug screen in 47 multiple myeloma cell lines against the NCATS MIPE library collection: KMS12PE_JCRB cell viability assay (AID 1918972); further: nearly all actives have a fitted effect of over 30% in size
Summary of the method: as §1

[15] = Quantitative High-Throughput drug screen in 47 multiple myeloma cell lines against the NCATS MIPE library collection: KMS26_JCRB cell viability assay (AID 1918975); further: nearly all actives have a fitted effect of over 45% in size
Summary of the method: as §3

[16] = Quantitative High-Throughput drug screen in 47 multiple myeloma cell lines against the NCATS MIPE library collection: MOLP8_DSMZ cell viability assay (AID 1918977); further: nearly all actives have a fitted effect of over 45% in size
Summary of the method: as §4

[17] = Quantitative High-Throughput drug screen in 47 multiple myeloma cell lines against the NCATS MIPE library collection: MM1R_ATCC cell viability assay (AID 1918981); further: nearly all actives have a fitted effect of over 35% in size
Summary of the method: as §4

[18] = Quantitative High-Throughput drug screen in 47 multiple myeloma cell lines against the NCATS MIPE library collection: MMM1_PLB cell viability assay (AID 1918976); further: nearly all actives have a fitted effect of over 35% in size
Summary of the method: as §4

[19] = Quantitative High-Throughput drug screen in 47 multiple myeloma cell lines against the NCATS MIPE library collection: KMS21BM_JCRB cell viability assay (AID 1918974); details: ATP luminescence, 48 h; viability: at 45.8 µM (top of the series)
Summary of the method: as §2
Potency means the concentration at half of the fitted maximal effect.

Compound	Potency [1]	Potency [2]	Potency [3]	Potency [4]	Potency [5]	Potency [6]	Potency [7]	Potency [8]	Potency [9]	Potency [10]	Potency [11]	Potency [12]	Potency [13]	Potency [14]	Potency [15]	Potency [16]	Potency [17]	Potency [18]	Potency [19]
CCCCCCCCCCCC(CC1OC(=O)C1CCCCCC)OC(=O)C(CC(C)C)NC=O (stereo not given)	inactive	inactive	inactive	332 nM (active)	23500 nM (active)	inactive	inactive	20900 nM (active)	4.2 nM (active)	inactive	inactive	inactive	–	–	–	–	–	–	–
CC(C)C[C@H](NC(=O)CNC(=O)c1cc(Cl)ccc1Cl)B1OC(=O)CC(CC(=O)O)(C(=O)O)O1 (stereo not given in full)	37.2 nM (active)	83.3 nM (active)	37.2 nM (active)	33.2 nM (active)	74.3 nM (active)	66.2 nM (active)	29.6 nM (active)	83.3 nM (active)	166 nM (active)	33.2 nM (active)	59 nM (active)	41.8 nM (active)	83.3 nM (active)	46.9 nM (active)	93.5 nM (active)	46.9 nM (active)	29.6 nM (active)	–	–
C=CCNC1=C2C[C@@H](C)C[C@H](OC)[C@@H](O)[C@@H](C)C=C(C)[C@H](OC(N)=O)[C@@H](OC)C=CC=C(C)C(=O)NC(=CC1=O)C2=O	590 nM (active)	2640 nM (active)	662 nM (active)	209 nM (active)	332 nM (active)	14800 nM (active)	1480 nM (active)	469 nM (active)	1 nM (active)	1180 nM (active)	1050 nM (active)	2350 nM (active)	105 nM (active)	83.3 nM (active)	2350 nM (active)	264 nM (active)	1320 nM (active)	5900 nM (active)	–
O=C(C=Cc1ccc(CN(CCO)CCc2c[nH]c3ccccc23)cc1)NO	209 nM (active)	332 nM (active)	132 nM (active)	29.6 nM (active)	93.5 nM (active)	187 nM (active)	59 nM (active)	83.3 nM (active)	–	–	296 nM (active)	105 nM (active)	105 nM (active)	83.3 nM (active)	105 nM (active)	83.3 nM (active)	59 nM (active)	–	–
CCC(C=C[C@@H]1OC(=O)C=C[C@H]1C)=C[C@H](C)CC=CC(C)=C[C@@H](C)C(=O)[C@@H](C)[C@H](O)[C@@H](C)CC(C)=CC(=O)O	43.9 nM (active)	34.9 nM (active)	15.6 nM (active)	15.6 nM (active)	22 nM (active)	39.2 nM (active)	19.6 nM (active)	19.6 nM (active)	8.8 nM (active)	19.6 nM (active)	27.7 nM (active)	15.6 nM (active)	9.8 nM (active)	19.6 nM (active)	–	19.6 nM (active)	9.8 nM (active)	27.7 nM (active)	–
c1ccc(CNc2nc(NCc3ccccc3)c3ccccc3n2)cc1	8330 nM (active)	16600 nM (active)	8330 nM (active)	7430 nM (active)	23500 nM (active)	11800 nM (active)	5900 nM (active)	29600 nM (active)	8330 nM (active)	–	–	8330 nM (active)	5900 nM (active)	5900 nM (active)	26400 nM (active)	18700 nM (active)	26400 nM (active)	16600 nM (active)	–
C=Cc1c(C)c2cc3nc(cc4[nH]c(cc5nc(cc1[nH]2)C(C)=C5CCC(=O)O)c(CCC(=O)OC)c4C)[C@@]1(C)C3=CC=C(C(=O)OC)[C@H]1C(=O)OC	526 nM (active)	418 nM (active)	148 nM (active)	209 nM (active)	29.6 nM (active)	235 nM (active)	132 nM (active)	187 nM (active)	148 nM (active)	83.3 nM (active)	2350 nM (active)	52.6 nM (active)	132 nM (active)	187 nM (active)	–	2090 nM (active)	93.5 nM (active)	332 nM (active)	–
CC(C)C[C@H](NC(=O)[C@@H](NC(=O)c1cccc(-c2ccccc2)n1)[C@@H](C)O)B(O)O	18.7 nM (active)	37.2 nM (active)	10.5 nM (active)	1 nM (active)	41.8 nM (active)	33.2 nM (active)	13.2 nM (active)	37.2 nM (active)	33.2 nM (active)	11.8 nM (active)	16.6 nM (active)	13.2 nM (active)	23.5 nM (active)	–	41.8 nM (active)	29.6 nM (active)	–	3720 nM (active)	–
CCC[C@@H](C=O)NC(=O)[C@H](CC(C)C)NC(=O)[C@H](CC(C)C)NC(=O)OCc1ccccc1 (Cbz-Leu-Leu-[Nva]-aldehyde)	469 nM (active)	935 nM (active)	372 nM (active)	235 nM (active)	1180 nM (active)	418 nM (active)	296 nM (active)	1050 nM (active)	187 nM (active)	296 nM (active)	743 nM (active)	418 nM (active)	–	296 nM (active)	1320 nM (active)	1180 nM (active)	743 nM (active)	–	–
C=CC(=O)Nc1cccc(Nc2nc(NC3CCC(N(C)C)CC3)nc3c2ncn3C(C)C)c1 (stereo not given)	372 nM (active)	332 nM (active)	1 nM (active)	296 nM (active)	10.5 nM (active)	41.8 nM (active)	29.6 nM (active)	469 nM (active)	93.5 nM (active)	37.2 nM (active)	4690 nM (active)	41.8 nM (active)	–	–	235 nM (active)	166 nM (active)	–	1050 nM (active)	16.6 nM (active)
